{
  "source": "PubChem BioAssay AID995",
  "about": "(National Center for Advancing Translational Sciences (NCATS), 2007)",
  "note": "Hit rate of the full screen: of about 72,000 compounds, about 710 (0.99%) were called active. Roughly 7% stayed inconclusive and do not appear here. This is one part of a sample in which actives are shown more often than they occur. Unmarked numbers belong to inactive results. Calls follow the shape of the dose curve; as a rule, active = well fitted inhibition curve with a large enough effect; inconclusive = small, poorly fitted or top-dose-only effect; inactive = no such curve, though single readings can be large or run the other way. % is scaled to controls: 0 for no effect and ±100 for the full control effect; potency is read from the fitted curve at half-maximal effect.",
  "data": [
    {"test": "qHTS Assay for Inhibitors of the ERK Signaling Pathway using a Homogeneous Screening Assay; also: nearly all actives have a fitted effect of over 55% in size", "details": "HEK293-V1b, vasopressin-stimulated pERK AlphaScreen; series mostly up to 57.5 µM; activity, negative = inhibition: at the top concentration", "outline": "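HEK293 cells stably expressing V1b receptor, preincubated 30 min at 37 °C with compound, then stimulated 5 min with 25 nM vasopressin. Phospho-ERK by AlphaScreen SureFire after 5 h RT; normalized to DMSO and vasopressin; AC50 by Hill fit.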", "values": [
      {"smiles": "CC1CC[C@@]23CCC4(C)[C@@]5(C)CCC6C(C)(C)C(O)CC[C@@]6(C)C5C=C[C@@]4(OC2=O)C3C1C", "note": "(some centres undefined)", "activity, negative = inhibition": "10.4%"},
      {"smiles": "O=C(O)C1CCN(c2ncnc3ccc(-c4ccccc4C(F)(F)F)cc23)CC1", "activity, negative = inhibition": "-10.5%"},
      {"smiles": "CCCn1c(-c2ccc(F)cc2)nc2c(NC3CCN(Cc4ccccc4)C3)nc(C)nc21", "note": "(centres undefined)", "activity, negative = inhibition": "-14.2%"},
      {"smiles": "COC(=O)[C@H]1C[C@@H]1[C@H](NC(=O)Oc1ccc(F)cc1)c1ccccc1", "activity, negative = inhibition": "-2.42%"},
      {"smiles": "CC(=O)c1cccc(NC(=O)c2ccncc2)c1", "activity, negative = inhibition": "12.2%"},
      {"smiles": "CC1(C)OC2CO[C@]3(COS(N)(=O)=O)OC(C)(C)OC3C2O1", "note": "(some centres undefined)", "activity, negative = inhibition": "4.56%"},
      {"smiles": "CN(C)CCc1c[nH]c2ccc(Cn3cncn3)cc12", "activity, negative = inhibition": "20.1%"},
      {"smiles": "CC1(C)SC2C(NC(=O)COc3ccccc3)C(=O)N2C1C(=O)O", "note": "(centres undefined)", "activity, negative = inhibition": "5.65%"},
      {"smiles": "COC(=O)[C@@]1(Cc2ccccc2)[C@H]2c3cc(C(=O)N4CCCC4)n(Cc4ccc(C)o4)c3C[C@H]2CN1C(=O)c1ccccc1", "activity, negative = inhibition": "-4.58%"},
      {"smiles": "COc1ccc2c3c1OC1CC(O)C=C[C@@]31CCN(C)C2", "note": "(some centres undefined)", "activity, negative = inhibition": "14%"},
      {"smiles": "C[C@@H]1/C=C\\CC(=O)OC[C@H]2O[C@@H](C=C[C@@H]2O)[C@H](C)/C=C\\CC(=O)OC[C@H]2O[C@H]1C=C[C@@H]2O", "activity, negative = inhibition": "20.6% [at 11.5 µM]"},
      {"smiles": "CCC(C)(C)N=C(NC#N)Nc1cccnc1", "activity, negative = inhibition": "-7.8%"},
      {"smiles": "COC(=O)C1C(=O)c2c([nH]c(C(=O)OCCSC)c2C)CC1C", "note": "(centres undefined)", "activity, negative = inhibition": "-19.7%"},
      {"smiles": "Clc1ccc(C=Nc2ccc3c(c2)Cc2ccccc2-3)c(Cl)c1", "activity, negative = inhibition": "9.67% [at 11.5 µM]"},
      {"smiles": "O=C(O)c1nn(-c2ccc(Cl)cc2)c2c1C(=O)c1ccccc1C2=O", "activity, negative = inhibition": "-10.9% [at 11.5 µM]"},
      {"smiles": "Nc1ncn(C2OC(CO)C(O)C2O)c(=O)n1", "note": "(centres undefined)", "activity, negative = inhibition": "15.1%"},
      {"smiles": "O=C(CCc1ccccc1)Nc1cccc(-c2nnc(-c3ccco3)o2)c1", "Potency": "25.1 µM (active)"},
      {"smiles": "COc1ccccc1OCCNCC(O)COc1cccc2[nH]c3ccccc3c12", "note": "(centres undefined)", "activity, negative = inhibition": "-2.44%"},
      {"smiles": "N#Cc1cccc(-c2ccc3ncnc(NCc4cccs4)c3c2)c1", "activity, negative = inhibition": "-25.3%"},
      {"smiles": "O=C(OCC(COC(=O)c1ccccc1)(COC(=O)c1ccccc1)COC(=O)c1ccccc1)c1ccccc1", "activity, negative = inhibition": "34.7%"},
      {"smiles": "C/C=C(/C)C(=O)OC1Cc2c(ccc3ccc(=O)oc23)OC1(C)C", "note": "(centres undefined)", "activity, negative = inhibition": "4.83%"},
      {"smiles": "Cc1nc2nc(SCC(=O)NCc3ccco3)nn2c(C)c1Cc1ccccc1", "activity, negative = inhibition": "21.2%"},
      {"smiles": "C[C@@H]1O[C@@H](OC[C@H]2O[C@@H](Oc3c(-c4cccc(O)c4O)oc4cc(O)cc(O)c4c3=O)[C@H](O)[C@@H](O)[C@@H]2O)[C@H](O)[C@H](O)[C@H]1O", "activity, negative = inhibition": "-17.5%"},
      {"smiles": "CCNc1ncc2ncc(=O)n(Cc3cccc(OC)c3)c2n1", "activity, negative = inhibition": "-28.5%"}
    ]}
  ]
}
